Nrf2 ARE act: activates Nrf2 signaling; AREc32 ARE-luciferase reporter (MCF7-derived line), luminescence, 24 h; Potency, µM (top dose mostly 46.1 µM), hits mostly activators; hit rate 0.31% among 410,000; AID 624171; also: nearly all actives have a fitted effect of over 65% in size
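Nrf2 activation is followed as ARE-luciferase induction in the AREc32 line after one day of compound treatment; luminescence is read with Steady-Glo.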
IDH1 R132H inh: human IDH1 R132H inhibition | O75874 | IDH1-R132H enzyme, NADPH consumption, diaphorase/resazurin fluorescence | Potency, µM (highest dose often 76.6 µM), most hits filed as inhibitors | hit rate 0.093% among 390,000 | AID 602179; also: nearly all actives have a fitted effect of over 65% in size
Target sequence (O75874 whole entry R132H, stated change not applied): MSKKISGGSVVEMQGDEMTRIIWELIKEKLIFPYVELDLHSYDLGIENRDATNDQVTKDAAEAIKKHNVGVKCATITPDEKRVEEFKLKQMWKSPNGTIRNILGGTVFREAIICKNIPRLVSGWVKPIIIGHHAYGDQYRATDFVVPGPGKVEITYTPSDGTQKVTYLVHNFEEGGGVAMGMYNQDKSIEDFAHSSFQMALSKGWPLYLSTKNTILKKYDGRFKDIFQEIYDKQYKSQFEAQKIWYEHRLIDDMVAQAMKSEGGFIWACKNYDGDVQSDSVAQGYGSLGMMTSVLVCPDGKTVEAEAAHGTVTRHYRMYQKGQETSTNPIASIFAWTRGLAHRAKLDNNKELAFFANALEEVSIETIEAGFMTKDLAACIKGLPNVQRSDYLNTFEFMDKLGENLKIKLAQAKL
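IDH1-R132H (0.5 ug/mL) preincubated 30 min with compound, then NADPH (0.016 mM) and alpha-KG (2 mM) added; 80 min at RT, pH 7.5. Remaining NADPH coupled via diaphorase/resazurin to fluorescence (540/590 nm); concentration-response curves normalized to no-enzyme control.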
Giardia killer: Giardia lamblia killing; hit rate 0.15% among 340,000; activity change, % at 7.66 µM, hits read low; Giardia lamblia trophozoite viability; in the data active = activity change below about -80%; inconclusive = between about -30% and that limit;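 also: parasites exposed to compound for two days anaerobically before the ATP read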
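Each well holds 100 Giardia trophozoites and compound. After two days (48 hrs) at 37 deg C in anaerobic conditions, ATP is quantified by luminescence.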
Apoferritin bind: binds horse apoferritin like a general anesthetic; apoferritin/1-aminoanthracene competitive binding, fluorescence; Potency, µM (titrated, usually from 77.5 µM), hits mostly inhibitors; P02791; hit rate 0.074% among 350,000; AID 485281; also: nearly all actives have a fitted effect of over 20% in size
Target sequence (P02791 2-175 limits assumed): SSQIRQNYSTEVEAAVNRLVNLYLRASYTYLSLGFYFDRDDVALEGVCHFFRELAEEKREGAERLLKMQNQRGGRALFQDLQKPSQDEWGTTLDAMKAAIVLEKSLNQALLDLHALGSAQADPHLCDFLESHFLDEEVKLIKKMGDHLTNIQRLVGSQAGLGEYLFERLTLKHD
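Steps: apoferritin (10 uM) was premixed with half-saturated 1-AMA in PBS, compounds were pin-transferred, plates stood 10 min at room temperature, fluorescence was read at 380/535 nm, and curves were fitted with a Hill equation.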
Nrf2 block: Nrf2 pathway inhibition; A549 ARE-Fluc reporter, luciferase luminescence, 18-24 h; hit rate 2.1% among 360,000; AID 504444; Potency, µM (series often up to 46 µM), usual class: inhibitors; also: nearly all actives have a fitted effect of over 60% in size
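Cells were seeded and rested 2 h, then exposed to compounds for 18-24 h. CellTiter-Fluor was read first as a viability measure. BugLite was added 15 min before the final luminescent read of ARE-luciferase activity in A549 cells.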
A549 tox-1: kills or reduces viability of A549 cells in Nrf2 counter-screen. A549 ARE-Fluc cells, CellTiter-Fluor viability, 18-24 h. Potency, µM (doses to about 46 µM), usual class: inhibitors. hit rate 0.16% among 390,000. AID 504648
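Cytotoxicity counterscreen: CellTiter-Fluor fluorescence was measured in A549 ARE_Fluc cells after 18-24 h of compound exposure in a concentration series. The subsequent BugLite luminescent read reports ARE-luciferase activity.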
FLuc enzyme inh: blocks purified firefly luciferase in Nrf2 counterscreen. shares compounds with Nrf2 block. purified firefly luciferase, luminescence inhibition. Potency, µM (top dose mostly 57.5 µM), hits mostly inhibitors. hit rate 4% among 1,400. AID 720522; also: nearly all actives have a fitted effect of over 65% in size
A549 tox-2: A549 cytotoxicity, Nrf2 inhibitor counterscreen; shares compounds with Nrf2 block; hit rate 2% among 1,400; Potency, µM (doses to about 46.1 µM), usual class: inhibitors; A549 ARE-Fluc cells, cytotoxicity counterscreen; AID 720523;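 also: cells exposed to compounds for 18 to 24 hours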
Nrf2 ARE inh: confirmation of Nrf2 inhibitors in A549 ARE reporter cells. shares compounds with Nrf2 block. A549 ARE-firefly luciferase reporter, luminescence. Potency, µM (titrated, usually from 46.1 µM), actives largely listed as inhibitors. hit rate 74% among 1,400. AID 720524; also: nearly all actives have a fitted effect of over 65% in size
Hits are given with their value; n = inactive; u = inconclusive; x = no result shown; [ ] = dose if it differs, or a comment. In the library only some 2.3% were active in any assay of this set; here they are far more common. Unless noted, calls follow the shape of the dose curve; as a rule, active = well fitted curve in the direction sought with a large enough effect; inconclusive = small, poorly fitted or top-dose-only effect, or another doubt; inactive = no such curve, though single readings can be large; an effect the other way counts as inactive or inconclusive.

SMILES	Nrf2 ARE act	IDH1 R132H inh	Giardia killer	Apoferritin bind	Nrf2 block	A549 tox-1	FLuc enzyme inh	A549 tox-2	Nrf2 ARE inh
Cc1ccc(S(=O)(=O)n2nccc2-c2c(-c3ccccc3)noc2C)cc1	n	n	n	n	18µM	n	x	x	x
CCN(CC)C(=O)C1=C(C)N(CCC2=CCCCC2)C(=O)C(CC(=O)NCc2cccs2)C1 (stereo unspecified)	n	n	x	x	x	x	x	x	x
O=S(=O)(c1ccc2c(c1)OCCO2)N1CCN(c2nc(-c3ccccc3)nc3ccccc23)CC1	x	x	n	x	u	n	x	x	x
CC(C)C[C@H](N)c1cn([C@@H](CCCCN)C(=O)N2CCNCC2)nn1	n	n	n	n	1.03µM	u	n	n	u
O=C(NC1CCCCC1)N1CCN(c2ccc([N+](=O)[O-])cc2)CC1	n	n	n	n	23µM	n	x	x	x
COc1cccc(-n2c(SCc3ccc(F)cc3)nc3c([nH]c4ccccc43)c2=O)c1	n	n	x	n	x	n	x	x	x
Cc1ccc(CNC(=O)c2cc3c(=O)n(Cc4ccco4)ccc3nc2C)cc1	n	n	x	n	n	n	x	x	x
C=CCn1c(SCC#N)nc2ccc(Cl)cc2c1=O	x	x	n	x	n	n	x	x	x
CCCCCCCn1c2c(c(=N)c3c1CCC3)CCCC2	n	n	n	n	0.52µM	u	n	n	1.8µM
CCCCn1c2c(c(=N)c3c1CCC3)CCC2	n	n	n	n	2.6µM	n	n	n	6.5µM
COc1ccc(-c2nc3cccc(OC)c3c(=O)n2Cc2ccccc2)cc1COc1ccc(NC(C)=O)cc1	x	x	x	x	n	n	x	x	x
COc1cc(Cl)c(NS(=O)(=O)c2ccc3c(c2)CC(C)N3C(=O)C2CCC2)c(OC)c1 (stereo unspecified)	n	n	x	u	9.2µM	n	n	n	8.2µM
COc1ccc(CC(=O)Nc2cccc(S(=O)(=O)N3CCCC3)c2)cc1OC	n	n	n	x	4.6µM	n	n	n	7.3µM
Cc1ccc(-c2nnc(Nc3cccc(Cl)c3)c3ccccc23)cc1S(=O)(=O)N1CCCCC1	n	n	x	n	n	n	x	x	x
COc1ccc(CNC(=O)c2ccc(Cl)c(S(=O)(=O)N3CCOCC3)c2)cc1OC	n	n	n	x	1.3µM	u	n	n	x
CCCN1CNc2c(c(=O)[nH]c(=S)n2CCc2ccc(C)cc2)C1	x	x	n	x	n	n	x	x	x
CCOc1ccccc1C(=O)NCC(=O)N1CCN(Cc2ccc3c(c2)OCO3)CC1	n	n	n	x	4.6µM	n	n	n	5.2µM
CC1(Cc2cc(Cl)ccc2C(F)(F)F)C(=O)Nc2ccc(S(=O)(=O)NC3CCCCC3)cc21 (stereo unspecified)	n[9.22 µM]	x	x	x	x	x	x	x	x
CCCCn1c(=N)n(CCOc2ccccc2OC)c2ccccc21	n	n	x	n	n	n	x	x	x
c1ccc(OCCn2cnc3ccccc32)cc1	n	n	n	n	n	n	x	x	x
Cc1cc(C)c(C(=O)/C=C/C=C/c2ccccc2)c(=O)[nH]1	u	n	n	u	n	n	x	x	x
CC(C)(C)NC(=O)COc1ccc(CNc2ncn[nH]2)cc1	n	n	n	n	n	n	x	x	x
CCN1CCN(C(=S)c2ccc(-c3ccccc3)cc2)CC1	n	n	n	n	5.2µM	n	u	n	6.5µM
CCN1CCN(c2cc(N3CCN(C(=O)c4ccco4)CC3)c3c4c(onc24)-c2ccccc2C3=O)CC1	n	n	n	n	n	u	x	x	x
O=C(N/N=C(\Cc1ncc[nH]1)c1ccccc1)c1cccnc1	n	n	n	n	2.3µM	n	n	n	8.2µM
SMILES	Nrf2 ARE act	IDH1 R132H inh	Giardia killer	Apoferritin bind	Nrf2 block	A549 tox-1	FLuc enzyme inh	A549 tox-2	Nrf2 ARE inh
CCOC(=O)c1cc(-c2ccc(Cl)cc2)nc2c1c(C)nn2CCC#N	n	n	n	n	u	n	x	x	x
Cc1nc2ccc(NS(=O)(=O)c3ccc(F)c(C)c3)cc2[nH]1	n	n	n	n	8.2µM	n	n	n	5.8µM
O=C(O)CCSc1nc2ccccc2n1-c1ccccc1	n	n	n	n	5.8µM	n	n	n	5.8µM
CCOC(=O)CSc1nc2cc(OC)c(OC)cc2cc1C#N	x	x	n	x	n	n	x	x	x
COc1ccc(Cl)cc1S(=O)(=O)N1CCN(S(=O)(=O)c2ccc3c(c2)OCCO3)CC1	x	x	x	x	u	n	x	x	x
CC1Cc2cc(S(=O)(=O)NCc3ccccc3)ccc2N1C(=O)C1CCC1 (stereo unspecified)	n	n	n	n	1.6µM	n	n	n	u
c1ccc2c(N=NN3CCCCC3)ccnc2c1	x	x	x	x	x	x	n	n	5.8µM
CC(Oc1ccc(Br)cc1)C(=O)Nc1ccncc1 (stereo unspecified)	n	n	n	n	8.2µM	n	n	n	x
O=C(CCCn1c(=O)[nH]c2ccsc2c1=O)N1CCN(c2ccc(Cl)cc2)CC1	n	n	x	n	n[9.27 µM]	n	x	x	x
Cc1ccc(S(=O)(=O)N(Cc2ccccc2)c2ccccc2C(=O)NCc2ccco2)cc1	n	n	n	n	5.2µM	u	n	n	n
CC(C)(C)c1cc(CCC(=O)NNC(=S)NC(=O)c2ccccc2)cc(C(C)(C)C)c1O	n	n	n	n	2.9µM	u	n	n	15µM
CC(C)(C)c1ccc(-n2ncc3c2CCCC3NC(=O)C2(C(N)=O)CC2)cc1 (stereo unspecified)	n	n	n	n	1.3µM	n	n	n	x
Cc1cc2c(s1)c1cnn(Cc3cc(F)c(F)c(F)c3)c(=O)c1n2C	x	x	x	x	n	n	x	x	x
NC(=S)NN=Cc1nccc2c(C(F)(F)F)cccc12	n	n	x	x	x	x	x	x	x
